# According to PubChem BioAssay:
# Measured potencies and affinities stand elsewhere. Unmarked numbers belong to inactive results.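 The calls were made as follows, unless noted: active = a dose-response fit showing signal loss, with half-maximal concentration no higher than twice the top tested dose; inconclusive = flat fit between 30% and 70% signal loss, or poor fit; inactive = the rest.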
# Test: inducers of Cryptococcus neoformans cell lysis, dose response, AK release luminescence, cherry-picks (AID 687000;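 active = fitted dose curve reaches 40% lysis signal rise at or below the highest valid concentration tested for that sample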;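 also: luminescent detection of adenylate kinase leaking from lysed yeast; 0% = median neutral control signal and 100% = double that signal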)
# Conditions: C. neoformans lysis, adenylate kinase release luminescence, 4 h, 100% = twice the neutral-control signal; series mostly up to 15 µM; lysis activity: at the top concentration
row,SMILES,lysis activity [%]
1,COc1ccc(CN(C)C[C@@H]2Oc3ccc(NS(C)(=O)=O)cc3CC(=O)N([C@H](C)CO)C[C@H]2C)cc1,-11.6
2,C[C@@H]1CCCCO[C@H](CN(C)Cc2ccccc2)[C@H](C)CN([C@@H](C)CO)C(=O)c2cc(NS(=O)(=O)c3cccs3)ccc2O1,1.39
3,CC(C)CC#Cc1cnc2c(c1)C(=O)N([C@@H](C)CO)C[C@H](C)[C@H](CN(C)C(=O)c1ccc3c(c1)OCO3)O2,-2.21
4,COc1ccc(NC(=O)CSc2ncnc3c2cnn3Cc2ccccc2)cc1,-21.2
5,CCC(=O)N1CCC1(C)C(=O)Nc1ccc(C)c(C)c1 (stereo not given),-17.3
6,CCOC(=O)CNC(=O)CSc1ncnc2c1cnn2-c1ccc(Cl)cc1,-14.4
7,Cc1cc(C(=O)Nc2cccc3c2O[C@@H](CN(C)S(=O)(=O)c2ccccc2)[C@@H](C)CN([C@@H](C)CO)C3=O)n(C)n1,1.55
8,Cc1ccc(N2C(=O)CC(N3CCN(c4ccc(F)cc4)CC3)C2=O)c(C)c1 (stereo not given),-37.9
9,CCC(C)N(C(=O)CSc1ncnc2c1cnn2-c1ccccc1)C1CCS(=O)(=O)C1 (stereo not given),3.75
10,CCC(=O)N1[C@H](CN(C)C(C)=O)[C@@H](c2ccc(C3=CCCCC3)cc2)[C@@H]1CO,-2.02

# Test: HepG2 cell cytotoxicity, dose response, cytotoxicity control, cherry-picks, set 2 (AID 687002)
# Conditions: HepG2 viability, ATP luminescence (CellTiter-Glo), 48 h; series mostly up to 26 µM; activity change, negative = cytotoxicity: at the top concentration
row,SMILES,"activity change, negative = cytotoxicity"
1,c1ccc(-n2ncc3c(NCc4ccc5c(c4)OCO5)ncnc32)cc1,-8.99%
2,CCC(=O)Nc1ccc2c(c1)OC[C@H](C)N(C(=O)c1ccc(F)cc1)C[C@@H](C)[C@@H](OC)CN(C)C2=O,-4.92%
3,Cc1cccc(C)c1NC(=O)C1CCCN1C(=O)OC(C)(C)C (stereo not given),7.8%
4,Cc1noc(C)c1NC(=O)N(C)C[C@H]1Oc2ccc(NC(=O)C3CC3)cc2CC(=O)N([C@@H](C)CO)C[C@H]1C,-4.02%
5,CC12CC3CC(C)(C1)CC(C(=O)NC(=S)N1CCCCC1)(C3)C2,10%
6,CCCN1C(=O)C(O)(C2CC(=O)CC(C)(C)O2)c2ccccc21 (stereo not given),-6.48%
7,CCCC(=O)Nc1ccc2c(c1)OC[C@H](C)N(Cc1ccccn1)C[C@H](C)[C@H](OC)CN(C)C2=O,13.6%
8,Cc1noc(C)c1S(=O)(=O)Nc1ccc2c(c1)C(=O)N([C@@H](C)CO)C[C@@H](C)[C@H](CN(C)Cc1ccc3c(c1)OCO3)OCCCC[C@H](C)O2,-14.7%
9,Cc1cc(OCC(=O)NC(C)c2ccccc2)ccc1[N+](=O)[O-] (stereo not given),5.47%
10,O=C(C[C@H]1CC[C@@H]2[C@H](COC[C@H](O)CN2CC2CCOCC2)O1)NCc1ccc(Cl)cc1,7.95%
11,CCNC(=O)CN(c1ccc(Cl)cc1)S(=O)(=O)c1ccccc1,-9.91%
12,Cc1cc(C)c(NC(=O)CN2CCCCCC2)c(C)c1,-11.3%
13,CNC(=O)CN(c1ccc(OC)cc1)S(=O)(=O)c1ccc(F)cc1,-11.9%
14,C[C@@H]1CN([C@H](C)CO)C(=O)c2cc(NS(=O)(=O)c3cn(C)cn3)ccc2O[C@@H](C)CCCCO[C@H]1CN(C)C,-2.73%
15,COc1ccccc1-c1ccc([C@H]2[C@H](C#N)N(C(=O)C3CC3)[C@H]2CO)cc1,-5.27% [at 23.5 µM]
16,Cc1ccc(C(=O)n2nnc3ccccc32)cc1[N+](=O)[O-],-0.078%
17,CC(=O)N1[C@H](CO)[C@H](c2ccc(-c3ccccc3)cc2)[C@@H]1CNC(=O)C1CC1,-13%
18,NC(=S)N/N=C/c1ccc(-c2cc(Cl)ccc2Cl)o1,1.76%
19,O=C(CSc1ncnc2c1cnn2-c1ccc(F)cc1)NCC1CCCO1 (stereo not given),-4.49%
20,O=C(CCN1CCCCC1)NCC[C@@H]1CC[C@H](NC(=O)c2ccc(F)cc2)[C@@H](CO)O1,15.3%
21,CNC[C@@H]1OCCCC[C@@H](C)Oc2ccc(NC(=O)NC(C)C)cc2C(=O)N([C@@H](C)CO)C[C@H]1C,15.1%
22,C/C=C/c1ccc([C@@H]2[C@@H](CNC(=O)C3CCC3)N(C(=O)NCCC)[C@H]2CO)cc1,-8.92%
23,Cc1ccc(C(=O)Nc2ccc3ncccc3c2)cc1,-4.7%
24,Cc1cccc(C)c1NC(=O)CN(C)C(=O)CC1CC2CCC1C2 (stereo not given),0.175%
25,N#Cc1ccc(C23CC4(C2)[C@H](CN(Cc2ccc(C(F)(F)F)cc2)[C@@H]4c2ccccc2)C3c2ccccc2)cc1 (stereo not given in full),5.28%
26,Cc1ccc(NC(=S)NCc2ccc(Cl)cc2)c(OC(F)F)c1,3.43%
27,Cc1ccc(C2CC(c3cccs3)=NN2C(=O)c2ccc(Br)o2)cc1 (stereo not given),1.84%
28,CC(C)(C)SCCNC(=O)CN(c1ccccc1)S(=O)(=O)c1ccccc1,-1.15%
29,O=C(COc1ccc2c(c1)CCC2)NCc1ccccc1,1.53%
30,COc1ccc(CN(C)C[C@@H]2Oc3ccc(NS(C)(=O)=O)cc3CC(=O)N([C@H](C)CO)C[C@H]2C)cc1,12.1% [at 23.5 µM]
